Consider 89 compounds from PubChem BioAssay AID1259422 (The Scripps Research Institute Molecular Screening Center, 2018).

For orientation: inhibition means the relative decrease from the control value, in per cent.

Among all 640,000 compounds or so, about 9,300 (1.5%) were called active. Rule as the data show it: active = inhibition above about 32%; inactive = the rest. For the sample, actives were picked, then their nearest neighbours and some compounds at random.

The test is described as follows: TEAD-YAP interaction inhibition, primary screen, TEAD-YAP interaction inhibitor project, luminescence, HEK-TIYL cells (AID 1259422).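 Also: 0% = median of test compound wells and 100% = reference inhibitor wells.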 The settings on record: TEAD-Gal4/YAP UAS-luciferase luminescence, at 9.12 µM, stronger effect = higher value.
Turning to `COc1ccc(CCn2c(SCC(=O)Nc3ccc(C)c(C)c3)nc3ccccc3c2=O)cc1OC`, the inhibition was 8.03% (inactive).
As to `CCCNc1ccc2ncc(-c3ccco3)n2n1`, the inhibition is 3.49% (inactive).
Take `COc1ccc(-c2csc(N3CCC(C)CC3)n2)cc1`: the inhibition was -61.1% (inactive).
The value for `CCc1ccccc1NC(=O)Cc1ccc([N+](=O)[O-])cc1` was 2.99% (inactive); that for `Cn1ncc(I)c1C(=O)N1CCc2ccccc2C1` was -9.15% (inactive).
The figure for `O=c1cnn(C2OC(CO)C(O)C2O)c(=O)[nH]1` (centres undefined) is 74.7% (active).
The value for `CC(C)(C)NCC(O)COc1c(Br)ccc2c1sc1nc3n(c(=O)c12)CCCCC3` (centres undefined) was -32.7% (inactive).
As for `Cc1ccc(C2=Nc3ccccc3N=C(c3ccc(C(C)(C)C)cc3)C2)c(O)c1`, the inhibition was 38.6% (active).
With `CCCn1c(=O)[nH]c2c(C(N)=O)nc(-c3cn(C)nc3C)nc21`, the inhibition is -23% (inactive).
The figure for `O=C(CNC(=O)c1ccc(Br)o1)OCC(=O)c1ccc(Br)cc1` is 4.37% (inactive).
The figure for `OC1(c2cccnc2)CCN(Cc2nc(N3CCOCC3)c3cc(Cl)ccc3n2)CC1` is -1.26% (inactive); for `Cc1cc2c(cc1C)NC(CC(=O)Nc1cccc([N+](=O)[O-])c1)C(=O)N2` (centres undefined) it is -4.87% (inactive); for `COc1ccc(CN2CCN(Cc3cccnc3)CC2)cc1OCc1ccccc1` it is 8.2% (inactive).
Take `CCOc1ccc(NC(=O)c2ccc(F)c(S(=O)(=O)NCCc3ccccc3)c2)cc1`: the inhibition is 20.5% (inactive).
`Cn1nnc2c(N3CCN(CC(=O)Nc4ccccc4F)CC3)ncnc21`: the inhibition was 3.56% (inactive).
The value for `Cc1cccc(Cc2nnc(CCC(=O)N3CCN(C)C[C@@H]3c3ccccc3)o2)c1` was -0.78% (inactive).
Consider `Cc1cnc(Nc2ccc3ncccc3c2)nc1Nc1ccccc1`, for which the inhibition was 29.6% (inactive).
For `Cc1ccc2nc(-c3ccc(Br)cc3)cn2c1`, the inhibition was 75.2% (active).
As to `O=C(N/N=C/c1ccc([N+](=O)[O-])o1)c1cccc(F)c1`, the inhibition is -23.7% (inactive).
`CC1=C(C(=O)Nc2ccc(Cl)cc2)C(c2c(Cl)cccc2Cl)NC(=O)N1` (centres undefined): the inhibition is 37.4% (active).
Turning to `CCOC(=O)C1=C(C)NC(C)=C(C(=O)OCC)C1c1ccc(C2C(C(=O)OCC)=C(C)NC(C)=C2C(=O)OCC)cc1`, the inhibition was 8.31% (inactive).
Regarding `CCOc1cc2c(cc1OCC)C(c1cc(OC)ccc1OC)NCC2` (centres undefined), the inhibition is 6.48% (inactive).
Take `O=C(Nc1ccccc1F)c1cnc(N2CCN(c3ncccn3)CC2)c2ccccc12`: the inhibition was 25.2% (inactive).
The value for `C=CCNC(=O)Cn1cnc2c([nH]c3ccc(C)cc32)c1=O` was 3.72% (inactive).
The figure for `COC(=O)C1=C(C)N(CC2CCCO2)C(=O)/C1=C\c1cc(C)n(-c2cccc(C)c2)c1C` (centres undefined) is 0.89% (inactive); for `COc1ccc(N2CCN(C(=O)COc3ccccc3OC)CC2)cc1` it is 1.61% (inactive).
For `COc1ccccc1Nc1cc(C)nc2ccc(Cl)cc12`, the inhibition is 4.34% (inactive).
The value for `C=CCn1c(SCCC(=O)NCCc2ccccc2)nc2scc(-c3ccco3)c2c1=O` was -10.1% (inactive); that for `COc1ccccc1NC1=C/C(=N/S(=O)(=O)c2ccc(F)cc2)c2ccccc2C1=O` was -21.4% (inactive); that for `Cc1nnc(NS(=O)(=O)c2ccc([N+](=O)[O-])cc2)s1` was -10.9% (inactive).
The value for `Cc1nc2sccn2c1C(=O)NCc1cccc(Cl)c1` was 12.9% (inactive); that for `COc1ccc(-n2nnnc2-c2nc3ccccc3s2)cc1` was 74.2% (active); that for `O=C(NCCc1ccccc1)c1ccc(OC2CCN(C(=O)C3CCCO3)CC2)cc1` (centres undefined) was 40.4% (active).
With `Cc1nc(NC(=O)/C=C/c2cccc([N+](=O)[O-])c2)sc1C(=O)N(C)C`, the inhibition is -12.3% (inactive).
On to `O=C(Nc1cccc(Cl)c1)Nc1noc2c1COc1ccccc1-2`, for which the inhibition was -1.02% (inactive).
On to `CCSCCOC(=O)C1=C(C)NC2=C(C(=O)CC(c3ccccc3)C2)C1c1ccccc1` (centres undefined), for which the inhibition was 7.09% (inactive).
Turning to `Cc1ncn(-c2ccc(Nc3ncc4cccc(-c5ccc6scnc6c5)c4n3)cc2)n1`, the inhibition is 3.89% (inactive).
Take `O=C(NCc1nc(-c2ccccc2)no1)c1ccccc1I`: the inhibition is 7.97% (inactive).
The value for `C=CCOc1ccc(/C=C2\SC(=S)N(CCC(=O)O)C2=O)cc1` was 50.1% (active); that for `COc1ccc(CCNc2nc(-c3c(C)noc3C)nc3c2ncn3Cc2ccc(C(F)(F)F)cc2)cc1` was 40.4% (active); that for `Cc1ccc(N(CC(=O)O)C2SC(=O)N(c3ccccc3)C2=O)cc1` (centres undefined) was -28.6% (inactive).
As for `CC(=O)Nc1ccc(Nc2nc(Nc3cnccn3)nc3c2ncn3-c2ccccc2)cc1`, the inhibition was 49.2% (active).
The figure for `CSc1nnc(-c2ccncc2)n1CCCN1CCCC1=O` is 58.9% (active); for `CN(c1nc(N)ncc1[N+](=O)[O-])C1CCCCC1` it is 33.8% (active); for `CCNC(=O)C1CCN(c2nc(C)cc(C)n2)CC1` it is -5.09% (inactive).
Turning to `COc1ccc(Nc2nc(C)nc3sc(C)cc23)c(OC)c1`, the inhibition was 46% (active).
The figure for `O=C(Nc1ccc2c(c1)OCCO2)C(=O)Nc1ccc2nc3n(c(=O)c2c1)CCCCC3` is -4.8% (inactive); for `Cc1ccc(NC2=C(Cl)C(=O)OC2OC(=O)c2ccccc2Br)cc1` (centres undefined) it is 9.63% (inactive); for `O=C(/C=C\c1ccccc1)N1CCN(Cc2nnnn2-c2cccc(F)c2)CC1` it is 14.7% (inactive).
The value for `CC1CN(CCC(=O)N2CCCN(C3Cc4ccccc4C3)CC2)Cc2ccccc2O1` (centres undefined) was -10.5% (inactive); that for `CCc1nc(SCC(N)=O)c2c3c(sc2n1)CCCC3` was -22.7% (inactive).
Regarding `C=CCN1C(=O)S/C(=C/c2ccccc2F)C1=O`, the inhibition was -54.7% (inactive).
The value for `CCOc1cc2c(cc1OCC)C(c1cc(OC)ccc1F)NCC2` (centres undefined) was 4.41% (inactive); that for `CCOC(=O)CC(=O)CSc1nc2c(sc(=S)n2-c2ccc(Cl)c(C)c2)c(=O)n1-c1ccccc1OC` was 0.42% (inactive).
With `O=C(CC1(O)C(=O)Nc2c(C(F)(F)F)cccc21)c1ccc(Cl)s1` (centres undefined), the inhibition is -1.56% (inactive).
In the case of `CCN(CC)C(=O)c1sc(NC(=O)c2cccc(OC)c2)c(C(=O)OC(C)C)c1C`, the inhibition was 7.6% (inactive).
The figure for `COc1cc(NS(=O)(=O)c2ccc3ccccc3c2)c2ncccc2c1` is 38.5% (active); for `CCOc1ccccc1-n1c(=S)sc2c(=O)n(-c3ccccc3C)c(SCC#N)nc21` it is -7.3% (inactive); for `O=C(Nc1ccc(N2CCC(NCCc3ccco3)CC2)cc1)C1CCCC1` it is 56.3% (active).
Consider `COc1ccc2nc(/C(C#N)=C\c3ccc(N4CCOCC4)cc3)[nH]c2c1`, for which the inhibition is -25.6% (inactive).
The value for `Ic1ccc2ncnc(NCC3CCCO3)c2c1` (centres undefined) was 25.4% (inactive).
The figure for `NC(=O)c1ccc(-c2nc(NC3CC3)c3ncn(C4CCCCC4)c3n2)cc1` is 18% (inactive).
On to `COc1cc(N2CCOCC2)ccc1Nc1cc(Nc2ccccc2-n2cccn2)c(C(F)(F)F)cn1`, for which the inhibition is -8.57% (inactive).
The value for `CCN(C(=O)C1CCC1)c1nnc(-c2ccc(OC)cc2)s1` was -89.3% (inactive); that for `Cn1c(=O)n(Cc2ccc(F)cc2)c(=O)c2c1nc1oc(C(C)(C)C)cn12` was -6.69% (inactive).
With `CN1CCc2nc(NC(=O)c3ccc(Cl)cc3Cl)sc2C1`, the inhibition was -69.8% (inactive).
The value for `O=[N+]([O-])c1ccc(-c2csnn2)cc1` was -3.36% (inactive).
Turning to `Cc1ccc(NC(=O)CSc2nc3cc4c(cc3cc2C#N)OCCO4)cc1`, the inhibition is 20.6% (inactive).
The value for `COc1cccc(N2C(=O)C3C4C=CC(C5CC45)C3C2=O)c1` (centres undefined) was -3.66% (inactive); that for `O=C1OC(c2ccccc2Cl)=N/C1=C\c1ccco1` was 4.9% (inactive).
The value for `CN1CCN(C(=O)c2ccc(-c3ccc(C(=O)NCCOc4ccccc4)s3)cc2)CC1` was -10.2% (inactive).
Turning to `COc1ccc(C(=O)CSc2n[nH]c(C)n2)cc1`, the inhibition is -4.7% (inactive).
Regarding `Cc1c(C(=O)Nc2ccc3c(c2)Cc2ccccc2-3)oc2ccccc12`, the inhibition is -8.71% (inactive).
The figure for `COCCNC(=O)c1cc2nc(-c3cccs3)cc(C(F)(F)F)n2n1` is 8.1% (inactive); for `CCOC(=O)c1ccc2nc(C34CC5CC(CC(C5)C3)C4)ccc2c1` it is 46.2% (active).
In the case of `O=C(CCCn1c(=S)[nH]c2ccccc2c1=O)NCc1cccc(Cl)c1`, the inhibition was 3.21% (inactive).
The figure for `O=C(O)c1ccc(N2C(=O)c3cccc4cccc(c34)C2=O)cc1O` is 9.06% (inactive).
The value for `COc1ccc(-c2nc3sc(-c4ccc(OC)cc4)nc3s2)cc1` was -1.58% (inactive); that for `COc1cc2c(cc1/C=C1/NC(=O)N(Cc3ccccc3Cl)C1=O)OCO2` was -0.77% (inactive); that for `O=C1CN(C(=O)CCl)c2ccccc2N1` was 14.1% (inactive).
The figure for `Cc1csc2nc(-c3ccc(NC(=O)COc4ccccc4)cc3)cn12` is 78.2% (active); for `O=C(CCSc1nc(-c2ccccc2)cs1)N1CCOCC1` it is -10.1% (inactive).
For the compound `COc1cc(OC)cc(-n2nc(C(=O)N3CCN(c4cccc(Cl)c4)CC3)c3ccccc3c2=O)c1`, the inhibition is 9.86% (inactive).
The value for `COc1ccc(Nc2ccccc2)cc1` was -22.2% (inactive); that for `COC(=O)c1ccccc1NC(=O)C(=O)Nc1ccccc1C(=O)OC` was -3.84% (inactive); that for `O=C(N/N=C/c1cc(Br)ccc1O)c1cc(-c2cccs2)[nH]n1` was 65.8% (active).
As to `Cc1cccc(C)c1NS(=O)(=O)c1ccc2c(c1)oc(=O)n2C`, the inhibition was -6.37% (inactive).
Turning to `COCCNc1cc(-c2cncc(-c3ccc(F)cc3)c2)nc(C)n1`, the inhibition was -1.76% (inactive).
In the case of `CCN(CC)C(=O)c1cc(-c2ccc(O)cc2)on1`, the inhibition was -1.47% (inactive).
